Assay results: PubChem BioAssay (NCATS)
Records with an inconclusive call do not appear. The source made the active and inactive calls. The call rests on the fitted dose curve; in most records, active means well fitted curve in the direction sought with a large enough effect; inconclusive means small, poorly fitted or top-dose-only effect, or another doubt; inactive means no such curve, though single readings can be large; an effect the other way counts as inactive or inconclusive.

Assays:
[1] = Quantitative High-Throughput drug screen in 47 multiple myeloma cell lines against the NCATS MIPE library collection: KMS26_JCRB cell viability assay (AID 1918975); further: nearly all actives have a fitted effect of over 45% in size
Procedure, shortened: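 Steps: seed 500 cells per well; pin-transfer MIPE 4.0 library; incubate 48 h at 37C, 5% CO2, humidified; add CellTiter-Glo, 5 min room temperature; read luminescence.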

[2] = Quantitative High-Throughput drug screen in 47 multiple myeloma cell lines against the NCATS MIPE library collection: MMM1_PLB cell viability assay (AID 1918976); further: nearly all actives have a fitted effect of over 35% in size
Procedure, shortened: (§1)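 Myeloma cells (500/well) treated with MIPE 4.0 compounds for 48 h at 37 °C, 5% CO2. Viability read as ATP via CellTiter-Glo luminescence after 5 min at RT; DMSO-only wells = 100%, media-only = 0% viability.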

[3] = Quantitative High-Throughput drug screen in 47 multiple myeloma cell lines against the NCATS MIPE library collection: MM1S_ATCC cell viability assay (AID 1918980); further: nearly all actives have a fitted effect of over 45% in size
Procedure, shortened: as §1

[4] = Quantitative High-Throughput drug screen in 47 multiple myeloma cell lines against the NCATS MIPE library collection: MM1R_ATCC cell viability assay (AID 1918981); further: nearly all actives have a fitted effect of over 35% in size
Procedure, shortened: as §1

[5] = Quantitative High-Throughput drug screen in 47 multiple myeloma cell lines against the NCATS MIPE library collection: LP1_DSMZ cell viability assay (AID 1918982); further: nearly all actives have a fitted effect of over 35% in size
Procedure, shortened: as §1

[6] = Quantitative High-Throughput drug screen in 47 multiple myeloma cell lines against the NCATS MIPE library collection: KMS28PE_JCRB cell viability assay (AID 1918983); further: nearly all actives have a fitted effect of over 35% in size
Procedure, shortened: as §1

[7] = Quantitative High-Throughput drug screen in 47 multiple myeloma cell lines against the NCATS MIPE library collection: KMS34_JCRB cell viability assay (AID 1918985); further: nearly all actives have a fitted effect of over 40% in size
Procedure, shortened: as §1

[8] = Quantitative High-Throughput drug screen in 47 multiple myeloma cell lines against the NCATS MIPE library collection: OCIMY5_PLB cell viability assay (AID 1918988); further: nearly all actives have a fitted effect of over 65% in size
Procedure, shortened: as §1

[9] = Quantitative High-Throughput drug screen in 47 multiple myeloma cell lines against the NCATS MIPE library collection: MOLP8_DSMZ cell viability assay (AID 1918977); further: nearly all actives have a fitted effect of over 45% in size
Procedure, shortened: as §1

[10] = Quantitative High-Throughput drug screen in 47 multiple myeloma cell lines against the NCATS MIPE library collection: NCIH929_DSMZ cell viability assay (AID 1918978); further: nearly all actives have a fitted effect of over 35% in size
Procedure, shortened: as §1

[11] = Quantitative High-Throughput drug screen in 47 multiple myeloma cell lines against the NCATS MIPE library collection: L363_DSMZ cell viability assay (AID 1918984); further: nearly all actives have a fitted effect of over 40% in size
Procedure, shortened: as §1

[12] = Quantitative High-Throughput drug screen in 47 multiple myeloma cell lines against the NCATS MIPE library collection: OPM1_PLB cell viability assay (AID 1918989); further: nearly all actives have a fitted effect of over 40% in size
Procedure, shortened: as §1

[13] = Quantitative High-Throughput drug screen in 47 multiple myeloma cell lines against the NCATS MIPE library collection: SKMM1_PLB cell viability assay (AID 1919863); details: SKMM1 myeloma viability, CellTiter-Glo ATP, 48 h; viability: active compounds read low; further: nearly all actives have a fitted effect of over 35% in size
Procedure, shortened: as §1

[14] = Quantitative High-Throughput drug screen in 47 multiple myeloma cell lines against the NCATS MIPE library collection: U266_ATCC cell viability assay (AID 1919864); further: nearly all actives have a fitted effect of over 35% in size
Procedure, shortened: as §1

[15] = Quantitative High-Throughput drug screen in 47 multiple myeloma cell lines against the NCATS MIPE library collection: XG6_PLB cell viability assay (AID 1919865); further: nearly all actives have a fitted effect of over 40% in size
Procedure, shortened: as §1

[16] = Quantitative High-Throughput drug screen in 47 multiple myeloma cell lines against the NCATS MIPE library collection: XG1_PLB cell viability assay (AID 1919866); further: nearly all actives have a fitted effect of over 35% in size
Procedure, shortened: as §1

[17] = Quantitative High-Throughput drug screen in 47 multiple myeloma cell lines against the NCATS MIPE library collection: VP6_DJ cell viability assay (AID 1919867); further: nearly all actives have a fitted effect of over 40% in size
Procedure, shortened: as §1

[18] = Quantitative High-Throughput drug screen in 47 multiple myeloma cell lines against the NCATS MIPE library collection: OCIMY1_PLB cell viability assay (AID 1918979); further: nearly all actives have a fitted effect of over 35% in size
Procedure, shortened: as §1

[19] = Quantitative High-Throughput drug screen in 47 multiple myeloma cell lines against the NCATS MIPE library collection: UTMC2_PLB cell viability assay (AID 1919868); details: CellTiter-Glo ATP luminescence, 48 h; viability (% of DMSO control): at 45.8 µM (top of the series); further: nearly all actives have a fitted effect of over 55% in size
Procedure, shortened: as §1

[20] = Quantitative High-Throughput drug screen in 47 multiple myeloma cell lines against the NCATS MIPE library collection: OCIMY7_PLB cell viability assay (AID 1918987); further: nearly all actives have a fitted effect of over 65% in size
Procedure, shortened: as §1
Potency means the concentration at half of the fitted maximal effect.

CC(C)(N)C(=O)N[C@H](COCc1ccccc1)C(=O)N1CCC2(CC1)CN(S(C)(=O)=O)c1ccccc12
active: Potency [1] 0.0264 µM | Potency [2] 23.5 µM | Potency [3] 23.5 µM | Potency [4] 18.7 µM | Potency [5] 16.6 µM | Potency [6] 18.7 µM | Potency [7] 14.8 µM | Potency [8] 16.6 µM

Cc1c(CN2CCN(C(=O)C(C)C)CC2)sc2c(N3CCOCC3)nc(-c3cnc(N)nc3)nc12
active: Potency [1] 0.264 µM | Potency [2] 0.0526 µM | Potency [9] 0.0372 µM | Potency [10] 0.0166 µM | Potency [6] 0.0662 µM | Potency [11] 0.0209 µM | Potency [7] 0.0296 µM | Potency [8] 0.0743 µM | Potency [12] 0.118 µM | Potency [13] 0.148 µM | Potency [14] 0.372 µM | Potency [15] 0.132 µM | Potency [16] 0.0662 µM | Potency [17] 0.105 µM

CC(=O)Oc1ccccc1C(=O)O
active: Potency [1] 11.8 µM | Potency [10] 4.18 µM | Potency [4] 18.7 µM | Potency [8] 5.26 µM | Potency [14] 7.43 µM | Potency [15] 4.69 µM | Potency [16] 5.26 µM
inactive: Potency [9] | Potency [18] | Potency [6] | Potency [11] | Potency [7] | Potency [12] | viability [13] 129%

COc1cc2nccc(Oc3ccc(NC(=O)NC4CC4)c(Cl)c3)c2cc1C(N)=O
inactive: Potency [11]
active: Potency [1] 23.5 µM | Potency [2] 2.35 µM | Potency [9] 13.2 µM | Potency [10] 16.6 µM | Potency [18] 20.9 µM | Potency [3] 0.264 µM | Potency [5] 20.9 µM | Potency [7] 18.7 µM | Potency [8] 3.32 µM | Potency [12] 16.6 µM | Potency [13] 13.2 µM | Potency [14] 7.43 µM | Potency [15] 3.32 µM | Potency [16] 18.7 µM | Potency [19] 2.64 µM

NS(=O)(=O)c1cc2c(cc1Cl)NC=NS2(=O)=O
inactive: Potency [1] | Potency [9] | Potency [4] | Potency [5] | Potency [6] | Potency [11] | Potency [7] | Potency [8] | Potency [14] | Potency [17]

Cc1ccc(-n2nc(C(C)(C)C)cc2NC(=O)Nc2ccc(OCCN3CCOCC3)c3ccccc23)cc1
inactive: Potency [18] | Potency [5]
active: Potency [2] 20.9 µM | Potency [10] 0.59 µM | Potency [3] 4.18 µM | Potency [20] 2.96 µM | Potency [8] 20.9 µM | Potency [12] 26.4 µM | Potency [14] 23.5 µM | Potency [15] 3.32 µM | Potency [17] 10.5 µM

CC(=O)NC(C)c1ccc(Oc2ccc(OC(C)C)cc2)cc1 (configuration not stated)
inactive: Potency [14]
active: Potency [2] 16.6 µM | Potency [9] 18.7 µM | Potency [10] 10.5 µM | Potency [18] 14.8 µM | Potency [6] 18.7 µM | Potency [8] 16.6 µM | Potency [12] 1.48 µM | Potency [16] 16.6 µM

Cc1cc(-c2ccc(CC(=O)Nc3ccc(-c4cccnc4)cc3)cc2)ccn1
inactive: Potency [9] | Potency [3] | Potency [4]
active: Potency [2] 20.9 µM | Potency [10] 23.5 µM | Potency [8] 16.6 µM | Potency [12] 20.9 µM | Potency [16] 18.7 µM | Potency [17] 11.8 µM

Cc1csc(NC(=O)c2sc3nc4c(c(C(F)(F)F)c3c2N)CCC4)n1
inactive: Potency [2] | Potency [9] | Potency [10] | Potency [4] | Potency [15] | Potency [19]
active: Potency [5] 20.9 µM | Potency [8] 20.9 µM | Potency [14] 7.43 µM | Potency [16] 2.35 µM

Cc1oncc1C(=O)Nc1ccc(C(F)(F)F)cc1
active: Potency [10] 18.7 µM | Potency [3] 14.8 µM | Potency [5] 10.5 µM | Potency [15] 4.69 µM | Potency [16] 16.6 µM
inactive: Potency [1] | Potency [18] | Potency [20] | viability [13] 115%

CCOC(=O)C1=C[C@]2(CC)CCCN3CCc4c(n1c1ccccc41)[C@@H]32
active: Potency [2] 14.8 µM | Potency [9] 18.7 µM | Potency [10] 8.33 µM | Potency [3] 11.8 µM | Potency [5] 20.9 µM | Potency [6] 20.9 µM | Potency [11] 11.8 µM | Potency [20] 9.35 µM | Potency [8] 13.2 µM | Potency [12] 8.33 µM | Potency [13] 26.4 µM | Potency [14] 16.6 µM | Potency [15] 7.43 µM | Potency [16] 6.62 µM | Potency [17] 9.35 µM

O=C(O)COCCN1CCN(C(c2ccccc2)c2ccc(Cl)cc2)CC1 (configuration not stated)
active: Potency [2] 14.8 µM | Potency [11] 0.296 µM
inactive: Potency [9] | Potency [18] | Potency [3] | Potency [4] | Potency [7] | Potency [8] | viability [13] 122% | Potency [14] | Potency [15] | Potency [16] | Potency [17]

O=C(NOC[C@H](O)CO)c1ccc(F)c(F)c1Nc1ccc(I)cc1F
active: Potency [10] 0.059 µM | Potency [3] 16.6 µM | Potency [6] 2.96 µM | Potency [20] 0.0148 µM | Potency [12] 1.48 µM | Potency [14] 16.6 µM | Potency [15] 0.0074 µM | Potency [16] 0.0296 µM | Potency [17] 0.0372 µM
inactive: Potency [1] | Potency [18] | Potency [5] | Potency [8]

CCC(C)n1ncn(-c2ccc(N3CCN(c4ccc(OC[C@H]5CO[C@](Cn6cncn6)(c6ccc(Cl)cc6Cl)O5)cc4)CC3)cc2)c1=O (some centres not stated)
active: Potency [2] 2.96 µM | Potency [18] 4.18 µM | Potency [6] 14.8 µM | Potency [8] 2.96 µM | Potency [13] 14.8 µM
inactive: Potency [10] | Potency [3] | Potency [20] | Potency [12] | Potency [14] | Potency [16]
